Assay results published in PubChem BioAssay (NCATS).
Results filed as inconclusive are left out. Active and inactive are the calls of the source. Unless noted, the rule behind the calls is not given here.

Assays:
[1] = qHTS profiling of the MIPE4 collection as inhibitors of Plasmodium falciparum (3D7) proliferation (AID 743344);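 note: scaled between DMSO vehicle wells and 0.29 µM artemisinin as full inhibition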; settings: P. falciparum 3D7 in erythrocytes, SYBR Green DNA fluorescence, 72 h; at 28.5 µM unless noted
Procedure, shortened: (§1)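 Parasite DNA was quantified by SYBR Green I fluorescence (ex 485, em 535 nm) after overnight lysis in saponin/Triton buffer at room temperature. Cultures at 0.3% parasitemia and 2.5% hematocrit were first exposed to compound for 72 h at 37 C; signals were normalised to artemisinin (0.29 uM) and vehicle wells.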

[2] = qHTS profiling of the MIPE4 collection as inhibitors of Plasmodium falciparum (DD2) proliferation (AID 743345); settings: P. falciparum Dd2 in erythrocytes, SYBR Green DNA, 72 h; at 28.5 µM unless noted
Procedure, shortened: as §1

[3] = qHTS profiling of the MIPE4 collection as inhibitors of Plasmodium falciparum (DD2) proliferation (Rep 2) (AID 743346); settings: P. falciparum Dd2 in erythrocytes, SYBR Green DNA, 72 h; at 28.5 µM unless noted
Procedure, shortened: as §1

[4] = qHTS profiling of the MIPE4 collection as inhibitors of Plasmodium falciparum (HB3) proliferation (AID 743347);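 note: plate controls were DMSO vehicle wells for no effect and artemisinin wells for full effect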; settings: P. falciparum HB3 in erythrocytes, SYBR Green DNA, 72 h; at 28.5 µM unless noted
Procedure, shortened: as §1

[5] = High-throughput drug toxicity screening in the BPDCN cell line Gen2.2 (AID 1224824); settings: Gen2.2 BPDCN cells; at 45.8 µM (top of the series) unless noted;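 note: cells exposed to compounds for 48 h before reading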
Procedure, shortened: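 Seed 500 exponentially growing Gen2.2 cells/well; add compounds by pin tool; incubate 48 h, 37 °C, 5% CO2; add CellTiter-Glo, 15 min RT; read luminescence. % activity vs DMSO (100%) and bortezomib (0%).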

[6] = High-throughput drug toxicity screening in the BPDCN cell line Cal-1 (AID 1224825); settings: Cal-1 BPDCN cell viability, qHTS; at 45.8 µM (top of the series) unless noted
Procedure, shortened: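 CellTiter-Glo luminescence after 48 h compound exposure; percent activity scaled with DMSO as 100% and bortezomib (9.2 uM final) as 0%. Cal-1 cells seeded at 500/well in RPMI, 10% FBS, no phenol red.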

[7] = qHTS assay for measurement of the activity of small molecule inhibitors on Zika virus induced Caspase-3 activity in human iPSC derived neural progenitor cells (hNPCs) (AID 1224857; active = well fitted curve in the direction sought with a large enough effect; an effect the other way counts as inactive or inconclusive; note: nearly all actives have a fitted effect of over 65% in size; note: potency is the fitted concentration of half-maximal effect)
Procedure, shortened: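 Caspase-3/7 induction by a 6-hour ZIKV infection was quantified with a luminescent Caspase-Glo 3/7 reagent incubated 30 minutes at room temperature. Compounds were preincubated with hNPCs for 1 hour; inhibition was calculated against uninfected and infected control wells.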

[8] = qHTS assay for measurement of the activity of small molecule inhibitors on Zika virus induced Caspase-3 activity in human astrocytoma cells (AID 1224859; active = well fitted curve in the direction sought with a large enough effect; an effect the other way counts as inactive or inconclusive; note: potency is the fitted concentration of half-maximal effect)
Procedure, shortened: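 In SNB-19 cells plated at 250 cells/well and grown 16-20 h, compounds were applied 1 h before ZIKV (2 FFU/cell). Six hours later caspase-3/7 luminescence was recorded.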

[9] = qHTS Screen of the MIPE 4.0 Collection Against Ewings Sarcoma (RDES) (AID 1259252; active = well fitted curve in the direction sought with a large enough effect; an effect the other way counts as inactive or inconclusive; note: nearly all actives have a fitted effect of over 35% in size; note: potency is the fitted concentration of half-maximal effect)
Procedure, shortened: (§2)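 Dose series incubated 48 h with cells in RPMI plus 5% FBS, glutamine and penicillin/streptomycin; cell viability then quantified via CellTiter-Glo.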

[10] = qHTS Screen of the MIPE 4.0 Collection Against Ewings Sarcoma (TC32) (AID 1259256; active = well fitted curve in the direction sought with a large enough effect; an effect the other way counts as inactive or inconclusive; note: nearly all actives have a fitted effect of over 45% in size; note: potency is the fitted concentration of half-maximal effect)
Procedure, shortened: as §2

[11] = qHTS Screen of the MIPE 4.0 Collection Against Ewings Sarcoma (EW8) (AID 1259255; active = well fitted curve in the direction sought with a large enough effect; an effect the other way counts as inactive or inconclusive; note: nearly all actives have a fitted effect of over 35% in size; note: potency is the fitted concentration of half-maximal effect;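 for viability: 100% = DMSO-treated cells and 0% = medium-only wells without cells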)
Procedure, shortened: as §2

[12] = P-glycoprotein substrates identified in KB-3-1 adenocarcinoma cell line, qHTS therapeutic library screen (AID 1346986; active = well fitted curve in the direction sought with a large enough effect; an effect the other way counts as inactive or inconclusive; note: nearly all actives have a fitted effect of over 60% in size)
Procedure, shortened: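 Viability by CellTiter-Glo after 72 h compound exposure at 37 degree C, 5% CO2. Cytotoxic call: curve class -1.1 to -2.4, maximum response >50%, AC50 < 10 uM, compared across KB-3-1 and P-gp-overexpressing KB-8-5-11.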

[13] = qHTS profiling for inhibitors of Plasmodium falciparum (HB3) proliferation (AID 743324; active = well fitted curve in the direction sought with a large enough effect; an effect the other way counts as inactive or inconclusive;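 note: 100% = DMSO vehicle wells and 0% = artemisinin-treated control wells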); settings: Plasmodium falciparum HB3 blood-stage proliferation; at 28.7 µM (top of the series) unless noted
Procedure, shortened: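 SYBR Green fluorescence (485 ex/535 em) of lysed cultures, incubated overnight at room temperature in the dark, quantifies parasite DNA. Infected erythrocytes at 0.3% parasitemia and 2.5% hematocrit were exposed 72 h; values normalized to DMSO and 0.29 uM artemisinin controls.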

[14] = Identifying Small Molecule Inhibitors of Pancreatic Cancer Stem Cells (SN12C, Adherent) (AID 1259358; active = well fitted curve in the direction sought with a large enough effect; an effect the other way counts as inactive or inconclusive;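 note: potency is the fitted concentration of half-maximal effect; cell survival measured after 48 h of compound exposure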)
Procedure, shortened: (§3)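 Endpoint: ATP-based luminescence, 48 h drug exposure. Bortezomib at 9.2 uM final as full-kill control; DMSO vehicle as negative control; activity normalized between vehicle and cell-free wells.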

[15] = qHTS assay to identify small molecule inhibitors of chordoma cells - UCH-2 (AID 1259356; active = well fitted curve in the direction sought with a large enough effect; an effect the other way counts as inactive or inconclusive; note: % is set by controls: 0 for no effect and ±100 for the full control effect)
[16] = qHTS Screen of the MIPE 4.0 Collection Against Ewings Sarcoma (TC71) (AID 1259253; active = well fitted curve in the direction sought with a large enough effect; an effect the other way counts as inactive or inconclusive; note: potency is the fitted concentration of half-maximal effect; nearly all actives have a fitted effect of over 40% in size)
Procedure, shortened: as §2

[17] = Identifying Small Molecule Inhibitors of Pancreatic Cancer Stem Cells (A2780, Spheroid) (AID 1259357; active = well fitted curve in the direction sought with a large enough effect; an effect the other way counts as inactive or inconclusive;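 note: spheroids pre-formed over 14 days in stem cell medium on hydrogel; potency is the fitted concentration of half-maximal effect; compound exposure lasted 48 h before the ATP luminescence read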); settings: Potency: A2780 spheroid viability
Procedure, shortened: (§4)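 Spheroids grown 14 days in stem cell media on hydrogel-coated nonadherent plates; 2D lines seeded directly. Compounds added after 4 h attachment, 48 h at 37C, 5% CO2; CellTiter-Glo luminescence normalized to DMSO (no inhibition) and no-cell wells (full inhibition).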

[18] = Identifying Small Molecule Inhibitors of Pancreatic Cancer Stem Cells (SN12C, Spheroid) (AID 1259360; active = well fitted curve in the direction sought with a large enough effect; an effect the other way counts as inactive or inconclusive; note: potency is the fitted concentration of half-maximal effect); settings: Potency: SN12C spheroid viability
Procedure, shortened: as §4

[19] = Identifying Small Molecule Inhibitors of Pancreatic Cancer Stem Cells (A278, Adherent) (AID 1259361; active = well fitted curve in the direction sought with a large enough effect; an effect the other way counts as inactive or inconclusive;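 note: viability read after 48 h compound exposure; nearly all actives have a fitted effect of over 35% in size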)
Procedure, shortened: as §3

SMILES	parasite growth, % of DMSO control [1] [%]	parasite growth remaining, % of DMSO control (lower = more inhibition) [2] [%]	parasite growth, % of control (lower = inhibition) [3] [%]	growth, % of control [4] [%]	cell viability, % of control (lower = more cytotoxic) [5] [%]	viability (% of control) [6] [%]	Potency [7]	Potency [8]	Potency [9]	Potency [10]	Potency [11]	Potency [12]	remaining proliferation (% of control), lower = more inhibition [13] [%]	Potency [14]	outcome [15]	Potency [16]	Potency [17]	Potency [18]	IC50 (viability decrease) [19]
CC[C@H](C)n1cc(C)c2c(C(=O)NCc3c(C)cc(C)[nH]c3=O)cc(-c3ccc(N4CCNCC4)nc3)cc21	4.84	8.83	8.77	6.2	133	39.5	inactive	inactive	23.5 µM (active)	18.7 µM (active)	–	–	–	–	–	–	–	–	–
CC(C)(C)c1nc(-c2cccc(NS(=O)(=O)c3c(F)cccc3F)c2F)c(-c2ccnc(N)n2)s1	18.2	16.6	35	10.3	25.6	55.4	inactive	inactive	6.62 µM (active)	–	18.7 µM (active)	–	–	–	–	–	–	–	–
Cc1ccc(S(=O)(=O)OCC(=O)Nc2ccc(C(=O)O)c(O)c2)cc1	61.2	85.7	124	75.5	96.8	25.4	inactive	inactive	11.8 µM (active)	11.8 µM (active)	–	inactive	–	–	–	–	–	–	–
CO[C@H]1/C=C\O[C@@]2(C)Oc3c(C)c(O)c4c(O)c(c(C=NN5CCN(C6CCCC6)CC5)c(O)c4c3C2=O)NC(=O)C(C)=CC=C[C@H](C)[C@H](O)[C@@H](C)[C@@H](O)[C@@H](C)[C@H](OC(C)=O)[C@H]1C	4.38	6.13	8.54	2.45	1.16	0.727	inactive	inactive	0.0418 µM (active)	inactive	–	–	–	–	–	–	–	–	–
CC(C)(O)CC(=O)NCCn1ccc2ncnc(Nc3ccc(Oc4cccc(C(F)(F)F)c4)c(Cl)c3)c21	11.6	18.3	23	9.01	75.3	61.4	inactive	inactive	0.935 µM (active)	26.4 µM (active)	–	–	–	–	–	–	–	–	–
Cc1cc(-c2ncc(CC(=O)Nc3ccc(-c4cnccn4)cn3)cc2C)ccn1	36.5	87.9	71.8	52.1	267	97	inactive	inactive	16.6 µM (active)	23.5 µM (active)	–	–	–	–	–	–	–	–	–
Cc1nc2c([nH]1)CCN(C(=O)c1ccc(NC(=O)c3ccccc3-c3ccccc3)cc1)c1ccccc1-2	5.23	8.18	13.3	9.61	48.7	55.1	inactive	inactive	inactive	inactive	–	–	–	–	–	–	–	–	–
COc1cc2nccc(Oc3ccc(NC(=O)Nc4cc(C)on4)c(Cl)c3)c2cc1OC	7.24	22.7	27.3	3.73	52.1	13	inactive	inactive	2.35 µM (active)	2.96 µM (active)	–	–	11.5	16.6 µM (active)	–	–	–	–	–
CC(C)C[C@@H](C(=O)N[C@H](C(=O)OC1CCCC1)c1ccccc1)[C@H](O)C(=O)NO	15.1	21.7	–	7.8	6.81	8.67	inactive	inactive	26.4 µM (active)	–	18.7 µM (active)	–	11	–	–	–	–	–	–
CN(C)CCOc1cc(-c2cn[nH]c2)ccc1NC(=O)C1COc2ccccc2O1 (stereo not given)	29.9	61.4	32.4	38.6	73.4	34.9	inactive	inactive	14.8 µM (active)	11.8 µM (active)	–	–	–	–	–	–	–	–	–
Cc1ccc(NC(=O)c2cccc(N(C)C)c2)cc1NC(=O)c1ccc(O)cc1	35.6	87.3	55.2	31.2	81.9	5.55	inactive	inactive	0.118 µM (active)	1.05 µM (active)	–	–	–	–	–	–	–	–	–
c1ccc(CNc2nc(N3CCOc4ccccc43)nc3c2CCCC3)cc1	10.7	70.4	21.3	8.4	233	95.6	inactive	inactive	inactive	inactive	–	–	–	–	–	–	–	–	–
CC1(C)OC2CC3C4CC(F)C5=CC(=O)C=CC5(C)C4C(O)CC3(C)[C@]2(C(=O)CO)O1 (stereo not given in full)	52.8	89.8	7.06	47.9	77.5	52	inactive	inactive	inactive	–	inactive	–	–	–	–	–	–	–	–
O=c1[nH]nc(OCCCc2ccc(Cl)cc2)c(NCc2cccnc2)c1Br	6.4	6.08	30.4	10.3	9.32	8.48	inactive	inactive	18.7 µM (active)	–	13.2 µM (active)	–	–	–	–	–	–	–	–
N#CC(c1ccnc(NCCc2cccnc2)n1)c1nc2ccccc2s1 (stereo not given)	4.46	18.6	15.5	7.28	9.41	3.4	inactive	inactive	23.5 µM (active)	–	14.8 µM (active)	–	–	–	–	–	–	–	–
CC(C)C[C@@H](N)[C@H](O)C(=O)N[C@H](C(=O)N[C@H](C(=O)N[C@@H](CC(=O)O)C(=O)O)C(C)C)C(C)C	102	99.5	–	107	128	104	inactive	inactive	20.9 µM (active)	–	inactive	–	–	–	–	–	–	–	–
Cc1cc2nc3c(=O)[nH]c(=O)nc-3n(CC(O)C(O)C(O)CO)c2cc1C (stereo not given)	21.3	57.4	–	17.8	77.3	101	inactive	inactive	inactive	–	inactive	–	–	–	–	–	–	–	–
Oc1cc(O)cc(C=Cc2ccc(O)c(O)c2)c1	39.8	76.7	32.1	50.9	3.35	3.72	23.5 µM (active)	4.18 µM (active)	20.9 µM (active)	–	18.7 µM (active)	–	–	–	–	–	–	–	–
CCOC(=O)N1c2ccc(C(F)(F)F)cc2[C@@H](N(Cc2cc(C(F)(F)F)cc(C(F)(F)F)c2)C(=O)OC)C[C@H]1CC	6.27	7.82	14.4	3.55	115	91.9	inactive	inactive	23.5 µM (active)	–	20.9 µM (active)	–	–	–	–	–	–	–	–
CS(=O)(=O)c1ccc(C2=C(c3ccccc3)C(=O)OC2)cc1	94.3	83.1	70.8	58.5	123	109	inactive	inactive	inactive	–	–	–	–	–	inactive	–	–	–	–
O=C1CN2Cc3c(ccc(Cl)c3Cl)N=C2N1	82.8	91.6	85.1	85.4	198	96.9	inactive	inactive	23.5 µM (active)	23.5 µM (active)	–	–	46.3	–	–	–	–	–	–
CN(C(Cc1ccc(OS(=O)(=O)c2cccc3cnccc23)cc1)C(=O)N1CCN(c2ccccc2)CC1)S(=O)(=O)c1cccc2cnccc12 (stereo not given)	6.17	7.38	10.8	8.15	116	85.3	inactive	inactive	–	16.6 µM (active)	14.8 µM (active)	–	–	–	–	18.7 µM (active)	–	–	–
C=CC(=O)Nc1cccc(Sc2nc(Nc3ccc(N4CCN(C)CC4)cc3)ncc2Cl)c1	4.12	10.2	6.26	1.99	8.4	2.56	inactive	inactive	18.7 µM (active)	–	–	–	–	–	–	–	–	–	–
O=C(c1ccc(C=Cc2n[nH]c3ccccc23)cc1)N1CCNCC1	22.1	31.2	22.9	–	57.2	18	inactive	inactive	–	0.743 µM (active)	0.662 µM (active)	–	–	–	–	1.66 µM (active)	–	–	–
CCOC(=O)c1c(CSc2ccccc2)n(C)c2cc(Br)c(O)c(CN(C)C)c12	8.99	10.6	12.1	2.97	164	52.2	inactive	inactive	–	13.2 µM (active)	20.9 µM (active)	–	–	–	–	16.6 µM (active)	–	–	–
C[C@@H](O[C@H]1OCCN(Cc2n[nH]c(=O)[nH]2)[C@@H]1c1ccc(F)cc1)c1cc(C(F)(F)F)cc(C(F)(F)F)c1	26.5	52.9	66.5	34.2	39.1	16.1	8.33 µM (active)	inactive	–	16.6 µM (active)	26.4 µM (active)	–	9.06	18.7 µM (active)	–	20.9 µM (active)	18.7 µM (active)	20.9 µM (active)	16.6 µM (active)
COc1cc2c(cc1OC)[C@@H]1Cc3ccc(OC)c(OC)c3CN1CC2	25.7	36.6	26.7	–	132	20.2	inactive	inactive	7.43 µM (active)	–	–	–	–	–	–	–	–	–	–
CC(C)(CO)[C@@H](O)C(=O)NCCC(=O)O	92.1	101	114	–	85	107	inactive	inactive	20.9 µM (active)	–	–	–	–	–	–	–	–	–	–
